Rows were chosen to be rich in hits. Some 2.5% of all compounds tested hit in one or more screens of this group.
F508del corr = correctors of CFTR F508del function in bronchial epithelial cells. activity (quench increase), % at 7.58 µM. 350,000 compounds, 0.36% hits. CFBE cells, YFP halide quenching; stimulated with forskolin plus potentiator P3; % fluorescence drop versus neutral controls;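 active = mean added fluorescence quench of at least 8% versus neutral control, with both replicates also reaching 8%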;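 also: cells transiently co-express mutant CFTR-F508del with the halide-sensitive YFP; corrector assay measuring rescue of mutant channel to the surface after 24 h compound exposure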
FXN GAA850 act = frataxin GAA850 promoter activation; 360,000 compounds, 0.56% hits; activation, % at 6 µM; AID 540364; HEK293 lucGAA850 FXN promoter luciferase reporter, 24 h; percent of 10 µM SAHA response;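 active = activation above the average of all compounds screened plus 3 SD, cutoff fixed separately per campaign, cut at about 7.5% in these data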;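 also: 0% = DMSO wells and 100% = 10 µM SAHA wells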
Env fusion inh = HIV envelope-mediated fusion inhibition. HeLa-JRFL Env/CEM21 cell fusion, luciferase. inhibition, % at 12.3 µM. 360,000 compounds, 1.1% hits;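 active = mean replicate inhibition score of at least 50 and every replicate individually at or above 50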;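 also: 0% = plate neutral controls and 100% = maraviroc near 300 nM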
EWS-Fli inh = EWS/Fli transcriptional activity inhibition. A673 NR0B1-luciferase reporter, viability-normalised. inhibition, % at 12.6 µM. 350,000 compounds, 0.67% hits. AID 651661;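 active = mean inhibition of at least 50% after viability correction, with every replicate also passing that limit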;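 also: firefly luciferase signal divided by Alamar Blue viability fluorescence both relative to DMSO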
PAX8 reporter = inhibitors of PAX8 transcriptional activity in RMG-I cells. RMG-I TPO-luciferase reporter, SteadyGlo, 24 h. inhibition, % at 12.6 µM. 360,000 compounds, 1.2% hits;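 active = mean replicate inhibition at least 60% with every replicate also reaching 60%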;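 also: luciferase light reporting Pax8 driven TPO promoter activity; plate controls were median of neutral control wells for no effect and mitoxantrone controls for full effect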
GAA30 counter = activates GAA30 frataxin promoter, counter-screen for GAA850 activators; activation, % at 6 µM; shares compounds with FXN GAA850 act; 1,900 compounds, 66% hits; HEK293 lucGAA30 FXN promoter luciferase, 24 h; DMSO = 0%, 5 µM ipriflavone = 100%;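 active = mean activation above the mean of solvent-only control wells plus 3 SD, cut at about 22% in these data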;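 also: counterscreen of GAA850 promoter hits where activity marks nonselective or luminescence artifacts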
FXN GAA850 conf = GAA850 FXN promoter activation confirmation; shares compounds with FXN GAA850 act; HEK293 lucGAA850 FXN promoter luciferase reporter, 24 h; 100% = activation by SAHA; activation, % at 6 µM; 1,900 compounds, 86% hits; AID 588351;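 active = mean activation above a set limit taken from the primary screen, cut at about 8% in these data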;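 also: 0% = DMSO wells and 100% = 10 µM SAHA wells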
The depositor's hits bear a star; i = inactive; u = inconclusive; x = not tested or not shown; ! = repeats disagree; [ ] = remark or other dose.

SMILES | F508del corr | FXN GAA850 act | Env fusion inh | EWS-Fli inh | PAX8 reporter | GAA30 counter | FXN GAA850 conf
CC1(C)Cc2c(c(-c3ccco3)nc3sc4c(NCC5CCCO5)ncnc4c23)CO1 (centres undefined) | x | 4 | x | x | -14 | x | x
c1ccc2[nH]c(-c3ccnc4ccccc34)nc2c1 | x | 9.4*! | -165 | x | -64 | 65* | 19*
C=CCNc1nc(Cl)nc(Nc2ccc(OC)cc2)n1 | x | 8.1* | -59 | x | x | 64* | 25*
O=C(Nc1ccc(N2CCOCC2)c(Cl)c1)c1ccc([N+](=O)[O-])o1 | -4 | 11* | i | 14 | 71* | 118* | 56*
CCCC#Cc1cnc2c(c1)C(=O)N([C@@H](C)CO)C[C@@H](C)[C@@H](CN(C)C(=O)NC1CCCC1)O2 | x | x | 12[16.7 µM] | -12 | 1 | x | x
O=C(NCCN1CCOCC1)c1cc(-c2ccccc2)on1 | x | 17* | -80 | x | x | 99* | 42*
CCCCn1c2c(c(=N)c3ccccc31)CCC2 | 0 | -1 | 1 | 20 | 33 | x | x
COc1ccccc1C(=O)Nc1nsc(-c2ccccc2)n1 | 2 | 9.3* | -28 | -127 | -106 | 104* | 31*
COc1ccc(OC(F)(F)F)cc1CC1(C)C(=O)Nc2ccc(-c3ccsc3)cc21 (centres undefined) | 4 | 13* | 58* | -4 | -13 | 17 | 9.0*
C[C@@H]1CCCCO[C@H](CN(C)Cc2ccc(C(=O)O)cc2)[C@@H](C)CN([C@H](C)CO)C(=O)c2cc(NC(=O)Nc3ccc(C(F)(F)F)cc3)ccc2O1 | -3 | x | 9[16.7 µM] | -7 | -14 | x | x
O=C(Cc1ccccn1)N[C@@H]1C=C[C@H](CC(=O)N2CCCCC2)O[C@H]1CO | 2 | x | 20[16.7 µM] | -2 | -5 | x | x
CNC[C@H]1Oc2c(cccc2N(C)C)C(=O)N([C@H](C)CO)C[C@H]1C | 0 | x | -1[16.7 µM] | -1 | -9 | x | x
O=C1OCC2=C1C(c1ccc3c(c1)OCO3)Sc1ccccc1N2 (centres undefined) | x | -3 | -54 | x | x | x | x
CC(=O)N(C)C[C@@H]1Oc2cc(C#Cc3cccc(F)c3)ccc2S(=O)(=O)N([C@H](C)CO)C[C@H]1C | 3 | x | 19[16.7 µM] | 1 | x | x | x
CCCNC(=O)[C@@H]1[C@@H](CO)[C@@H]2Cn3c(ccc(/C=C/c4ccccc4)c3=O)[C@H]1N2C(=O)c1ccncc1 | x | x | 4[16.7 µM] | -3 | 0 | x | x
COc1ccc(O)c(/C=N/Nc2nc(Nc3ccccc3)nc(-n3nc(C)cc3C)n2)c1 | x | 8.7* | x | x | x | 11 | 16*
Cc1cc(O)c(-c2cc(O)c(C)cc2O)cc1O | -3 | 11* | -9 | 70* | u | 18 | 29*
C[C@@H]1CCCCO[C@H](CN(C)S(=O)(=O)c2ccc(Cl)cc2)[C@H](C)CN([C@H](C)CO)C(=O)c2cc(NC(=O)C3CCCCC3)ccc2O1 | -4 | x | 28[16.7 µM] | 1 | 29 | x | x
N#Cc1nc(COc2ccccc2F)oc1N1CCCCCC1 | x | 9.6* | 24 | x | -62 | 47* | 24*
CCc1ccc([C@H]2[C@@H]3C(=O)C[C@@H]4C(=O)N(CC)C(=O)[C@@H]4[C@@H]3CN2S(=O)(=O)c2ccc(C)cc2)cc1 | 0 | x | 54 | -2 | -1 | x | x
C[C@@H]1CCCCO[C@H](CN(C)Cc2ccccc2)[C@H](C)CN([C@H](C)CO)C(=O)c2cc(NC(=O)Nc3ccccc3)ccc2O1 | 1 | x | 2[16.7 µM] | 0 | 32 | x | x
CCc1cnc(N2[C@H](C#N)[C@H](c3ccc(C#Cc4ccccc4F)cc3)[C@@H]2CO)s1 | 0 | x | 10[16.7 µM] | -22 | -8 | x | x
Cc1cccc(/C=N/NC(=O)c2cccc(Cl)c2)n1 | 1 | 7.6* | -26 | -12 | 5 | -66 | -16
Cc1ccc(Cn2c(/C=C/c3ccco3)nc3ccccc32)cc1 | x | 8.0* | 3 | x | -174 | 109* | 44*
C[C@@H](O)C#Cc1ccc([C@@H]2[C@H]3CN(CC4CC4)CCCCN3[C@H]2CO)cc1 | 0 | x | x | -9 | -26 | x | x
SMILES | F508del corr | FXN GAA850 act | Env fusion inh | EWS-Fli inh | PAX8 reporter | GAA30 counter | FXN GAA850 conf
CC(Cc1ccccc1)Nc1ncnc2c1ncn2C1OC(CO)C(O)C1O (centres undefined) | 2 | 8.7* | 13 | -26 | -25 | 55* | 25*
COc1ccc(CCNC(=O)c2cc3c(=O)n4cccc(C)c4nc3n(Cc3ccco3)c2=N)cc1OC | -1 | 13* | -11 | x | 13 | 3 | 6
CCc1ccc(/C=C2/SC(=S)N(CCC(=O)NCCCN3CCOCC3)C2=O)cc1 | -8 | -1 | 10 | x | -8 | x | x
COCc1nc2oc3ccc(C)cc3c(=O)c2cc1C(=O)OC | -2 | 7.9* | -27 | -98 | -123 | 119* | 47*
COc1ccccc1-c1ccc2c(c1)C(C)(Cc1cccc(F)c1)C(=O)N2 (centres undefined) | -5 | 11* | 73* | 7 | 5 | 17 | 12*
C[C@H]1CN([C@@H](C)CO)C(=O)c2cc(/C=C/c3ccccc3)cnc2O[C@H]1CN(C)C(=O)c1ccccc1 | 1 | x | 4[16.7 µM] | -1 | x | x | x
Cc1cccc(-c2ccc([C@@H]3[C@@H](CO)N4CCCCN(S(=O)(=O)c5ccccc5C)C[C@@H]34)cc2)c1 | -4 | x | x | -17 | -6 | x | x
COc1nc(N)nc(NC(=O)c2cccs2)c1N=O | 11* | 16* | -84 | 11 | -3 | 4 | 31*
CCn1cc(/C=C/C(=O)c2ccc(O)cc2)c(C)n1 | 3 | 8.7* | -75 | -40 | -58 | 102* | 24*
O=C1NC[C@@H](c2ccccc2)OC(=O)[C@H](Cc2ccc(F)cc2)C/C=C\C[C@H]1CC(=O)N(CCO)Cc1ccccc1 | -2 | -1 | -1 | 0 | 22 | x | x
CCOC1OC2C(CO)OC(n3cnc4c(N)ncnc43)C2O1 (centres undefined) | -4 | 11* | -31 | 1 | -13 | 28* | 9.2*
CCc1ccc2oc(C(=O)N3CCN(c4ccc(OC)cc4)CC3)cc(=O)c2c1 | 4 | 0 | 15 | -1 | 5 | x | x
Cc1ccnc(SCc2nc3ccccc3s2)n1 | x | 8.3* | -30 | x | x | 104* | 31*
C[C@@H]1CCCCO[C@H](CN(C)Cc2ccc3c(c2)OCO3)[C@@H](C)CN([C@H](C)CO)C(=O)c2cc(NC(=O)Nc3ccc(F)cc3)ccc2O1 | 1 | x | 4[16.7 µM] | -9 | -9 | x | x
Cc1cccc(N2C(=O)N3[C@H](c4ccc(Br)cc4)[C@@H]4C(=O)N(C(C)(C)C)C(=O)[C@@H]4[C@]3(Cc3ccc(Cl)cc3)C2=O)c1 | -3 | 10* | u | -2 | 18 | 18 | 17*
CCN1C(=O)[C@H]2[C@H]3CN=C(SCc4ccc(Cl)cc4)N3[C@@](CC)(C(=O)OC)[C@H]2C1=O | 2 | 11* | 69* | 2 | -12 | 23* | 9.2*
COc1ccc(/C=N\NC(=O)c2sccc2C)cc1Cn1nc(C)cc1C | 3 | 8.1* | 5 | 19 | -15 | 42* | 22*
COc1ccc(OC(F)(F)F)cc1CC1(C)C(=O)Nc2ccc(S(=O)(=O)NC3CCCCC3)cc21 (centres undefined) | -2 | 17* | 88* | 1 | 12 | 15 | 14*
C[C@@H]1CN([C@@H](C)CO)C(=O)c2cccc(NC(=O)c3cnccn3)c2O[C@H]1CN(C)Cc1ccc(C(=O)Nc2ccccc2N)cc1 | 1 | x | x | 16 | x | x | x
CCc1c(C)nc(Nc2nc(C)c3ccc(OC)cc3n2)[nH]c1=O | 1 | 4 | x | -81 | x | x | x
COCC#Cc1ccc([C@H]2[C@H]3CN(C(=O)C4CC4)CC(=O)N3[C@H]2CO)cc1 | -1 | x | x | -4 | -24 | x | x
O=C(NCc1cccs1)c1cc(-c2ccc(O)cc2)on1 | -1 | 8.9* | -46 | -86 | -72 | 103* | 32*
COc1cccc(-c2ccc3ncnc(NCc4cccs4)c3c2)c1 | -4 | -1 | 1 | 18 | -14 | x | x
